Reference: PubChem BioAssay (NCI)
This is part of a sample that, as a whole, favours compounds with a hit. Of some 83,000 tested, about 20% had one in any assay.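 In brief: 96-well plates, 48 h treatment, single concentration, percent growth endpoint.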 A number with no mark means an inactive call. Calls of active or inactive are those of the source. The calls were made as follows: active = growth percent below 10; inactive = the rest.

Legend:
Test in all cases: NCI-60 one-dose screen, 48 h (100 = growth as untreated, 0 = no growth, -100 = all killed)
Settings in all cases: 10 µM unless noted
HCT-15 colon = test system: HCT-15 colon
HT29 colon = test system: HT29 colon
SNB-75 CNS = test system: SNB-75 CNS
SNB-19 CNS = test system: SNB-19 CNS
U251 CNS = test system: U251 CNS
PC-3 prostate = test system: PC-3 prostate
SK-MEL-5 melanoma = test system: SK-MEL-5 melanoma
UACC-62 melanoma = test system: UACC-62 melanoma
LOX IMVI melanoma = test system: LOX IMVI melanoma
SK-MEL-28 melanoma = test system: SK-MEL-28 melanoma
EKVX NSCLC = test system: EKVX NSCLC
SN12C renal = test system: SN12C renal
UO-31 renal = test system: UO-31 renal
TK-10 renal = test system: TK-10 renal
ACHN renal = test system: ACHN renal
CAKI-1 renal = test system: CAKI-1 renal
A498 renal = test system: A498 renal
CCRF-CEM leukemia = test system: CCRF-CEM leukemia
MOLT-4 leukemia = test system: MOLT-4 leukemia
SK-MEL-2 melanoma = test system: SK-MEL-2 melanoma

Structure (SMILES) | growth (HCT-15 colon) | growth (HT29 colon) | growth (SNB-75 CNS) | growth (SNB-19 CNS) | growth (U251 CNS) | growth (PC-3 prostate) | growth (SK-MEL-5 melanoma) | growth (UACC-62 melanoma) | growth (LOX IMVI melanoma) | growth (SK-MEL-28 melanoma) | growth (EKVX NSCLC) | growth (SN12C renal) | growth (UO-31 renal) | growth (TK-10 renal) | growth (ACHN renal) | growth (CAKI-1 renal) | growth (A498 renal) | growth (CCRF-CEM leukemia) | growth (MOLT-4 leukemia) | growth (SK-MEL-2 melanoma)
c1cc2c(cc1-c1cnc3nonc3n1)OCO2 | 57.1% | 109% | 96.8% | 92.6% | 94.2% | 56.8% | 91.2% | 66% | 84.9% | 104% | 93.4% | 103% | 87.9% | 105% | 73.3% | 84.4% | 86.9% | 46% | 80.3% | –
CCS(=O)(=O)Nc1cccc(Nc2c3cccc(C)c3nc3c(C)cccc23)c1OC | 11.1% | 11.3% | 21.7% | 38.8% | 7.01% (active) | 21.4% | 17.4% | 45.5% | 12.8% | 56.9% | – | 12.5% | 10.7% | 29.2% | -1.64% (active) | 10.7% | -1.15% (active) | – | -12.8% (active) | 51.4%
COc1cc(OC)cc(-c2ccc(-c3ccc(C(=N)N)s3)s2)c1 | -77.4% (active) | -87.4% (active) | -91.5% (active) | -82.9% (active) | -90.1% (active) | -83.9% (active) | -97.4% (active) | -90.5% (active) | -71.6% (active) | -85.3% (active) | – | -69.5% (active) | -85.8% (active) | -88.7% (active) | -76% (active) | -86.4% (active) | -80.9% (active) | – | -71.2% (active) | -85.4% (active)
CC(C)(C)c1cc(C[P+](c2ccccc2)(c2ccccc2)c2ccccc2)cc(C(C)(C)C)c1O | 23.2% | -13.1% (active) | 2.05% (active) | 24.5% | 5.39% (active) | -10.5% (active) | -96.9% (active) | -3.2% (active) | 5.93% (active) | 38.4% | – | 12.2% | -11.4% (active) | -3.05% (active) | -10.8% (active) | -2.21% (active) | -17.1% (active) | – | -7.18% (active) | -39.9% (active)
Cc1ccc(NC(=O)c2cc(NCc3cc(O)ccc3O)ccc2O)cc1 | 86.3% | 82.9% | 97.8% | 99.8% | 95.4% | 74% | 88.6% | 81.9% | 94.7% | 108% | – | – | 58% | 102% | 100% | 107% | – | 26.4% | 69.7% | 82.8%
CCOC(=O)C(CCCCC(NC(C)=O)(C(=O)OCC)C(=O)OCC)(NC(C)=O)C(=O)OCC | 106% | 100% | 95.3% | 110% | 104% | 101% | 104% | 99.5% | 98.3% | 97% | – | 101% | 87.3% | 97.9% | 104% | 104% | 115% | – | 109% | 95.9%
O=C(/C=C/c1ccccc1Br)c1cccc(OCCCCOc2cccc(C(=O)/C=C/c3ccccc3Br)c2)c1 | 81.6% | 89.3% | 79.7% | 90.8% | 77% | 92% | 98.7% | 78.8% | 86.4% | 102% | – | 96.6% | 81.3% | 117% | – | 91.9% | 108% | 88.5% | 91.6% | 104%
COc1ccc(Cl)cc1Nc1nc(C(F)(F)F)ccc1C(=O)NN | 15.8% | 31.4% | 15% | 41.7% | 18.4% | 17.2% | 77.5% | 9.62% (active) | 5.37% (active) | 13.4% | – | 35.7% | 33.6% | – | – | 20.5% | 75.3% | -76.5% (active) | 24.5% | 11.7%
O=C(/C=C/c1ccco1)c1ccccc1O | 93.1% | 112% | 108% | 102% | 109% | 95.9% | 111% | 103% | 95.2% | 111% | – | 102% | 87.5% | 122% | 102% | 99.3% | 106% | 76.5% | 118% | 108%
Cc1c(C(=O)Nc2ccccc2F)sc2c(=O)[nH]cnc12 | 59% | 63.8% | 77.9% | 96% | 89.7% | 81.9% | 92.3% | 78.4% | 85% | 94.3% | 91% | 96.2% | 74.6% | 90.8% | 102% | 74.7% | 99.6% | 90.4% | 82% | –
COc1ccc(CNc2c3ccccc3nc3ccccc23)cc1F | 11% | 12.2% | 42.5% | 28% | 26.9% | 30.4% | 36.5% | 42.4% | 1.25% (active) | 46.7% | – | 25.9% | – | 36.1% | 10.9% | 21.3% | -6.26% (active) | 29.6% | 8.92% (active) | 45.1%
CNC(=O)c1c(NC(=O)c2ccc(C(C)C)cc2)sc2c1CCC(=O)C2 | -40.7% (active) | 3.51% (active) | -11.9% (active) | 8.7% (active) | -20.2% (active) | -40% (active) | -71.4% (active) | -54.7% (active) | 1.13% (active) | -32.1% (active) | -4.35% (active) | -10.8% (active) | -99.6% (active) | 28.7% | -90.2% (active) | -9.28% (active) | -19.7% (active) | 1.96% (active) | – | –
COc1cccc(-c2nc3sccn3c2-c2ccnc(NCCN3CCCN(C)S3(=O)=O)n2)c1 | 68% | 50.6% | 62.5% | 123% | 99.9% | 87.2% | 84.1% | 15.2% | 45.2% | 53% | 103% | 64.7% | 73.4% | 120% | 54% | 50.7% | 98.1% | 63.3% | 82.8% | –
COc1cc2ncnc(Nc3ccc(S(=O)(=O)Nc4nccs4)cc3)c2cc1OCCCN1CCOCC1 | 104% | 106% | 95.1% | 104% | 100% | 99% | 108% | 98.7% | 97.2% | 109% | 111% | 98% | 83.6% | 103% | 103% | 91.7% | 115% | 105% | 105% | –
Cc1csc(N/N=C/c2ccncc2)n1 | 103% | 87.4% | 105% | 100% | 83.5% | 111% | 100% | 93.2% | 100% | 110% | 90.1% | 97.8% | 95% | 91% | 103% | 99.5% | 85.2% | – | – | –
Cc1cc(Nc2c3ccccc3nc3ccccc23)ccc1NS(C)(=O)=O | 19.8% | 18.2% | 51.3% | 58% | 27.1% | 33.2% | 43.4% | 57% | 28.3% | 57.2% | – | 39.6% | 22.7% | 56% | 9.04% (active) | 29% | 24.2% | – | 2.33% (active) | 40.7%
C[Si](C)(C)C(c1ccccc1)c1ccccc1 | 91.8% | 101% | 102% | 111% | 100% | 80.3% | 115% | 108% | 95.9% | 115% | – | 102% | – | – | 93.1% | 86.2% | 99.7% | – | 81.8% | 127%
Nc1c(C(=O)Nc2ccccc2)sc2nc3c(cc12)C(=O)CCC3 | 27.2% | 4.34% (active) | 12.4% | 36.1% | 25.7% | 21.6% | 25.7% | 44.1% | 51.2% | 58.7% | – | 59.8% | – | 63.6% | 49.7% | 54.7% | 37.3% | 16.8% | 43.4% | 38.7%
